Experimental data taken from PubChem BioAssay AID435005 (Broad Institute, 2010).
Hit rate of the full screen: of about 300,000 compounds, about 2,400 (0.8%) were called active. The list comes from a sample in which actives are over-represented; it also holds similar structures and randomly drawn compounds. Values without a mark were called inactive.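 The calls were made as follows: active = Every replicate reaches about 75%, or at least half do and their mean reaches it too (limit read from the data); inconclusive = At least half of replicates reach the limit but their mean does not; inactive = Under half of replicates reach the limit.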

Experiment: INS-1E beta cell survival under cytokines – luminescence, primary screen (AID 435005);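 also: 0% = cytokine-treated negative control wells and 100% = positive control rescue; higher means more ATP so stronger rescue from cytokine killing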
Conditions: INS-1E cytokine-induced death, ATP luminescence, 48 h; hits give high values; percent of positive-control rescue, neutral wells zero; concentration not given here

| SMILES | protection from apoptosis |
| --- | --- |
| O=C(NCCc1c[nH]c2ccccc12)C1CCN(Cc2ccc(Br)cc2)CC1 | -12.4% |
| O=C(Nc1ccccc1)N1CCC(C(=O)N2CCN(Cc3ccccc3)CC2)CC1 | -2.8% |
| CCOC(=O)/C(=C\c1ccc([N+](=O)[O-])cc1)C(=O)c1cc(C(C)=O)c(Nc2ccccc2)s1 | 107% (active) |
| COc1ccc(C2CC(c3ccc(C)cc3)Nc3nc(N)nn32)cc1 (stereo not given) | -2.94% |
| COc1ccccc1OCCNc1cc(N2CCOCC2)ccc1[N+](=O)[O-] | -8.92% |
| COc1ccc(S(=O)(=O)Nc2cccc3c2O[C@H](CN(C)S(=O)(=O)c2ccc(OC)cc2)[C@@H](C)CN([C@H](C)CO)C3=O)cc1 | -7.76% |
| C#CCOCCOCCOCCNc1nc(N2CCN(C(=O)[C@H](CCC(=O)O)n3cc(CN)nn3)CC2)nc(N2CCN(C(=O)[C@H](CCC(=O)O)n3cc(CN)nn3)CC2)n1 | -5.06% |
| CCCOc1ccc(C(=O)NCCc2ccccc2)cc1 | 9.99% |
| Cc1cc(N2CCN(S(=O)(=O)c3ccc(C)c(C)c3)CC2)c2ccccc2n1 | 10.4% |
| Cc1cccc2nc(CSc3nc4[nH]ncc4c(=O)n3-c3cccc(Cl)c3)cc(=O)n12 | 92.7% (active) |
| CCOc1cc(N2CCOCC2)c(OCC)cc1NC(=O)c1cc(C)nc2ccccc12 | 7.08% |
| CN(C)CCNC(=O)c1[nH]nc2c1CCc1ccccc1-2 | -8.17% |
| Cc1onc(-c2c(F)cccc2Cl)c1C(=O)OCC(=O)N1C(C)CCCC1C (stereo not given) | 1.7% |
| Cc1ccc(C(=O)NCCNC(=O)c2cnccn2)cc1 | -7.48% |
| O=C(N/N=C/c1ccccc1O)C1CCCC1 | 8.23% |
| COc1cc2cc(C(=O)N/N=C/c3cccc(OC)c3OC)[nH]c2cc1OC | 0.139% |
| COc1ccccc1-c1nnc2n1N=C(c1ccc(OC(F)F)c(OCC3CC3)c1)CS2 | 14.1% |
| CCCN(CC(=O)NC(=O)NC1CCCCC1)CC(=O)Nc1cc(Cl)ccc1Cl | -6.07% |
| CC(CNC(=O)Cn1cnc2c(OCc3ccccc3)ncnc21)c1ccccc1 (stereo not given) | 0.936% |
| Oc1ccc(CN2CCN(c3ncccn3)CC2)cc1 | -1.21% |
| CCOC(=O)c1ccccc1C(=O)N1CCOCCOCCOCC1 | 0.0542% |
| O=c1c([N+](=O)[O-])cc(C(F)(F)F)cn1Cc1cccc(Cl)c1 | -7.45% |
| Cc1cccc(C(=O)N[C@H](C(=O)NCc2cccs2)C(C)C)c1 | 3.35% |
| O=S(=O)(c1ccc(SCc2ccccc2)nc1)N1CCCCCC1 | -5.69% |
| CCOc1ccccc1Nc1nnc(SCC(=O)NCC2CCCO2)s1 (stereo not given) | -3.28% |

| SMILES | protection from apoptosis |
| --- | --- |
| CSc1nc(-c2ccccc2)nc(C(Cl)Cl)n1 | 105% (active) |
| CCOC(=O)C1=C(c2ccc(OC)cc2)C(=O)c2ccccc2C1=O | 130% (active) |
| N#Cc1cccc(Nc2c3c(nc4ccccc24)CCCC3)c1 | 10.5% |
| COc1cc(OC)cc(C(=O)NNC(=O)Cc2cccs2)c1 | -2.67% |
| CCOC(=O)c1ccc(NC(=O)Cn2cnc3cc(C)c(C)cc32)cc1 | 105% (active) |
| Cc1cccc(C(=O)NNC(=O)c2cccc([N+](=O)[O-])c2)c1 | -5.35% |
| Cc1nnc(N/N=C/c2ccccn2)[nH]c1=O | 109% (active) |
| COc1ccc2nc3n(c(=O)c2c1)-c1cc(C)ccc1C(=O)NC3Cc1ccc(O)cc1 (stereo not given) | 9.76% |
| Cc1[nH]n(-c2ccccc2)c(=O)c1/C=N/NC(=O)c1ccoc1C | 107% (active) |
| COc1ccc(C2CC(c3ccc(Cl)cc3Cl)Nc3nc(N)nn32)cc1OC (stereo not given) | -0.0368% |
| CCCc1ccc(-c2csc(NC(=O)Cc3cccs3)n2)cc1 | 6.06% |
| CCOC(=O)c1cc(NC(=O)c2cccnc2)ccn1 | -6.76% |
| CN(Cc1cccnc1)C(=O)c1cc(COc2ccc3ncccc3c2)on1 | 101% (active) |
| CN(C)CCCN(C(=O)c1ccc(S(=O)(=O)N2CCCc3ccccc32)cc1)c1nc2ccc(F)cc2s1 | -11.6% |
| O=C(N/N=C/c1ccc([N+](=O)[O-])o1)c1cn(-c2ccccc2)nc1-c1ccc(F)cc1 | -1.79% |
| Cc1ccc(-c2nn(-c3ccccc3)cc2C(=O)NC2CCC(O)CC2)cc1 (stereo not given) | 1.53% |
| COCCCNC(=O)CC1C[C@H](C(=O)N2CCCCC2)[C@@]2(CCc3ccccc3)c3[nH]c4ccccc4c3CCN2C1=O (stereo not given in full) | -3.93% |
| COc1ccc(C(=O)NCC(=O)N/N=C/c2ccc([N+](=O)[O-])o2)cc1OC | -11.1% |
| O=C1NC[C@@H](c2ccccc2)OC(=O)[C@H](Cc2ccc(F)cc2)CC/C=C/C[C@H]1CC(=O)N(CCO)Cc1ccccc1 | 5.81% |
| CCC(CO)Oc1cc(NCc2ccccc2)c2ncn(C3CCCC3)c2c1 (stereo not given) | -4.59% |
| O=C1C=C(c2cc(C(F)(F)F)cc(C(F)(F)F)c2)C[C@@H](c2ccc3c(c2)OCO3)C1 | 7.25% |
| C[C@]12CC[C@H](O)CC1=CCC1C2CC[C@@]2(C)C1CC[C@@H]2NC(=O)CCC(=O)O (stereo not given in full) | 0.606% |
| Cn1cncc1C#Cc1c(-c2ccsc2)sc2ccccc12 | -6.24% |
| Oc1ccccc1CN1CCN(C(c2ccccc2)c2ccccc2)CC1 | 0.217% |
| COc1cccc(/C=N/Nc2ncc(C(F)(F)F)cc2Cl)c1O | 131% (active) |
